Measured values from PubChem BioAssay (NCATS).
Inconclusive results are not listed. The source made the active and inactive calls. Calls come from the whole dose curve; as a rule, active = well fitted curve in the direction sought with a large enough effect; inconclusive = small, poorly fitted or top-dose-only effect, or another doubt; inactive = no such curve, though single readings can be large; an effect the other way counts as inactive or inconclusive.

Key:
UISO = experiment: qHTS assay to identify novel small-molecules to repurpose for Merkel cell carcinoma treatment (AID 1296009); conditions: MCC and control cell lines, CellTiter-Glo viability, 72 h; series mostly up to 46 µM; note: nearly all actives have a fitted effect of over 60% in size
How it was run: (§1)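 Dose-response viability screen; 72 hr exposure at 37 degree celsius; CellTiter-Glo added, 10 min room temperature, luminescence read; RLUs scaled between no-cell and DMSO wells.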

WaGa = experiment: as above; conditions: MCC and control cell lines, CellTiter-Glo viability, 72 h; series mostly up to 46 µM
How it was run: as §1

C33A = experiment: Primary qHTS to identify gynecologic anti-cancer compounds using libraries of approved drugs and bioactive compounds (AID 1345084); conditions: Gynecologic cancer cell panel viability, ATPlite luminescence, 48 h; series mostly up to 57.5 µM; note: nearly all actives have a fitted effect of over 55% in size
How it was run: (§2)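 ATP-based viability (ATPlite), 1,000 cells/well, 16 h pre-incubation, 48 h compound at 37 C, 5% CO2, 15 min RT before read.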

CAOV3 = experiment: as above; conditions: Gynecologic cancer cell panel viability, ATPlite luminescence, 48 h; series mostly up to 57.5 µM
How it was run: as §2

CASKI = experiment: as above; conditions: Gynecologic cancer cell panel viability, ATPlite luminescence, 48 h; series mostly up to 57.5 µM
How it was run: as §2

Es-2 = experiment: as above; conditions: Gynecologic cancer cell panel viability, ATPlite luminescence, 48 h; series mostly up to 57.5 µM
How it was run: as §2

HeLa = experiment: as above; conditions: Gynecologic cancer cell panel viability, ATPlite luminescence, 48 h; series mostly up to 57.5 µM
How it was run: as §2

Hek293T = experiment: as above; conditions: Gynecologic cancer cell panel viability, ATPlite luminescence, 48 h, control line for the selectivity index; series mostly up to 57.5 µM
How it was run: as §2

JEG-3 = experiment: as above; conditions: Gynecologic cancer cell panel viability, ATPlite luminescence, 48 h; series mostly up to 57.5 µM
How it was run: as §2

OV90 = experiment: as above; conditions: Gynecologic cancer cell panel viability, ATPlite luminescence, 48 h; series mostly up to 57.5 µM
How it was run: as §2
% is set by controls: 0 for no effect and ±100 for the full control effect.

NC[C@H]1O[C@H](O[C@H]2[C@H](O[C@@H]3O[C@H](CO)[C@@H](O)[C@H]3O)C(O)[C@H](N)C[C@@H]2N)[C@H](N)[C@@H](O)[C@@H]1O (some centres undefined)
inactive: activity change, negative = cytotoxicity (UISO) 20% [at 9.22 µM] | activity change, negative = cytotoxicity (WaGa) 13.9% [at 9.22 µM] | activity change, negative = cytotoxicity (C33A) 11.5% [at 11.6 µM] | activity change, negative = cytotoxicity (CAOV3) -25.7% [at 11.6 µM] | activity change, negative = cytotoxicity (CASKI) 15.2% [at 11.6 µM] | activity change, negative = cytotoxicity (Es-2) -3.21% [at 11.6 µM] | activity change, negative = cytotoxicity (HeLa) 8.62% [at 11.6 µM] | activity change, negative = cytotoxicity (Hek293T) -5.51% [at 11.6 µM] | activity change, negative = cytotoxicity (JEG-3) -0.299% [at 11.6 µM] | activity change, negative = cytotoxicity (OV90) 0.648% [at 11.6 µM]

CC(C)(Oc1ccc(Cl)cc1)C(=O)O
inactive: Potency (UISO) | Potency (WaGa) | Potency (C33A) | Potency (CAOV3) | Potency (CASKI) | Potency (Es-2) | Potency (HeLa) | Potency (Hek293T) | Potency (JEG-3) | Potency (OV90)

NC(=O)c1cc[n+](CC2=C(C(=O)[O-])N3C(=O)[C@@H](NC(=O)Cc4cccs4)[C@H]3SC2)cc1
inactive: Potency (UISO) | Potency (WaGa) | Potency (C33A) | Potency (CAOV3) | Potency (CASKI) | Potency (Es-2) | Potency (HeLa) | Potency (Hek293T) | Potency (JEG-3) | Potency (OV90)

CCC(=O)c1c(O)cc(O)cc1O
inactive: Potency (UISO) | Potency (WaGa) | Potency (C33A) | Potency (CAOV3) | Potency (CASKI) | Potency (Es-2) | Potency (HeLa) | Potency (Hek293T) | Potency (JEG-3) | Potency (OV90)

OC[C@@H](O)[C@@H](O[C@@H]1O[C@H](CO)[C@H](O)[C@H](O)[C@H]1O)[C@H](O)[C@@H](O)CO
inactive: Potency (UISO) | Potency (WaGa) | Potency (C33A) | Potency (CAOV3) | Potency (CASKI) | Potency (Es-2) | Potency (HeLa) | Potency (Hek293T) | Potency (JEG-3) | Potency (OV90)

NC(CS)C(=O)O (centres undefined)
inactive: Potency (UISO) | Potency (WaGa) | Potency (C33A) | Potency (CAOV3) | Potency (CASKI) | Potency (Es-2) | Potency (HeLa) | Potency (Hek293T) | Potency (JEG-3) | Potency (OV90)

CCCCC1=NC2(CCCC2)C(=O)N1Cc1ccc(-c2ccccc2-c2nn[nH]n2)cc1
inactive: Potency (UISO) | Potency (WaGa) | Potency (C33A) | Potency (CAOV3) | Potency (CASKI) | Potency (Es-2) | Potency (HeLa) | Potency (Hek293T) | Potency (JEG-3) | Potency (OV90)

NC(CO)(CO)CO
inactive: Potency (UISO) | Potency (WaGa) | Potency (C33A) | Potency (CAOV3) | Potency (CASKI) | Potency (Es-2) | Potency (HeLa) | Potency (Hek293T) | Potency (JEG-3) | Potency (OV90)

CCN(CCCCOC(=O)c1ccc(OC)c(OC)c1)C(C)Cc1ccc(OC)cc1 (centres undefined)
inactive: Potency (UISO) | Potency (WaGa) | Potency (C33A) | Potency (CAOV3) | Potency (CASKI) | Potency (Es-2) | Potency (HeLa) | Potency (Hek293T) | Potency (JEG-3)

NCCc1ccn[nH]1
inactive: Potency (UISO) | Potency (WaGa) | Potency (C33A) | Potency (CAOV3) | Potency (CASKI) | Potency (Es-2) | Potency (HeLa) | Potency (Hek293T) | Potency (JEG-3) | Potency (OV90)
